# High-throughput results: PubChem, several laboratories
# Shown are actives, neighbours in structure and some others; about 9.6% of the full set was active somewhere.
# Autophagy mod: alters autophagy in cells. MEF GFP-LC3 puncta imaging; test concentration mostly 10 µM. calls only at 10 µM (by protocol). 190,000 tested, 0.98% active. AID 463193;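 active = percentage of spot-positive cells more than 3 SD above its plate mean, without a fluorescence outlier flag or 80% toxicity; inconclusive = no clear call, values can overlap the other calls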;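 note: spot-positive cell cutoff set from DMSO-treated cells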
# INS promoter inh: TRM-6 insulin promoter activity inhibition; inhibition, % at 2 µM; TRM-6 cells (human fetal islet line), insulin promoter-eGFP reporter, imaging; reporter expression induced with tamoxifen; 130,000 tested, 0.9% active;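 active = inhibition above the mean plus 3 SD, with well images judged a real hit on visual review, cut at about 60% in these data, passing the limit was not always enough; inconclusive = inhibition over the cutoff but images rejected on review; inactive = inhibition not above the cutoff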
# Ins promoter up: MIN6 insulin promoter up-regulation; MIN6 insulin promoter-GFP reporter, high-content imaging; hits give high values; z-score at 5 µM; 190,000 tested, 0.3% active;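 active = z-score above 3 at 5 µM with at least 500 cells counted in the well; inconclusive = wells under 500 cells, flagged as cytotoxic or low count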
# Lmaj promast: reduces viability of Leishmania major promastigotes | inhibition, % at 10 µM | resazurin fluorescence viability | 200,000 tested, 9% active | AID 1063; in the data active = inhibition above about 50%;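 note: promastigotes grown with compound for 44 hours at 28 °C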
# HCT116 bCat-KO: beta-catenin-lacking colon tumor cell growth suppression. 140,000 tested, 1.5% active. HCT116 beta-catenin knockout viability, CellTiter-Glo, 60 h; hits give low values. viability, % at 10 µM;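 active = viability at or under a set limit, the compound median less 4 SD, cut at about 6% in these data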;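 note: 0% = Hyamine 1622 control at 20 µM and 100% = untreated cell control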
# HCT116 PTEN-null: suppresses growth of cells with PTEN deletion | HCT116 PTEN-null viability, CellTiter-Glo, 60 h; hits give low values | viability, % at 10 µM | 140,000 tested, 1.2% active | AID 827;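 active = viability at or below a set limit, 4 SD under the median of all tested compounds, cut at about 3.7% in these data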;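 note: PTEN knockout HCT116 line with beta catenin targeted HCT116 as companion control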
# * = called active by the depositor; i = inactive; ? = inconclusive; · = not tested or not shown; + = active, no number.
SMILES,Autophagy mod,INS promoter inh,Ins promoter up,Lmaj promast,HCT116 bCat-KO,HCT116 PTEN-null
Cn1c(SCC(=O)Nc2ccc3[nH]c(=O)[nH]c3c2)nnc1-c1ccc(F)cc1,·,·,0.17,·,·,·
C(=N\NC1=Nc2cccc3cccc1c23)/c1ccccn1,i,-58,-1.5,100*,·,·
CC(O)CNCCOc1ccccc1-c1ccccc1 (configuration not stated),i,·,0.25,-2,·,·
Cc1nc2c(c(=O)n1CCC1=CCCCC1)c1nc3ccccc3nc1n2/N=C/c1ccco1,i,-46,-2.4,11,50,48
Cc1cc([N+](=O)[O-])nn1Cc1c(F)c(F)c(F)c(F)c1F,i,-10,1.6,1,90,81
CC(Sc1ncnc2ccccc12)C(=O)Nc1ccc2c(c1)OCO2 (configuration not stated),i,-5,-0.16,80*,67,71
COc1ccc2cc(C(c3nnnn3C3CCCC3)N3CCc4ccccc4C3)c(=O)[nH]c2c1 (configuration not stated),i,·,0.02,82*,75,82
O=C1c2cccc3c(N4CCCCC4)ccc(c23)C(=O)N1CCO,+,-46,0.45,10,16,40
NC(N)=N/N=C/c1ccccc1Cl,·,·,0.26,·,·,·
O=[N+]([O-])c1ccc(Sc2nnnn2-c2ccccc2)c(Cl)c1,i,55,1.8,90*,18,19
O=C(NCCCN1CCOCC1)c1ccc(Sc2ccc(Br)cc2)c([N+](=O)[O-])c1,i,-59,0.01,92*,97,92
CCOC(=O)c1c(C)[nH]c(C)c1C(=O)COC(=O)/C=C/c1cccc(C(F)(F)F)c1,i,14,0.31,59*,82,93
Cc1ccccc1OCCCN1CCCC1,i,·,·,41,89,92
O=S(=O)(NCCc1ccc2c(c1)OCCO2)c1cccs1,i,·,-0.27,-2,106,106
COC(=O)c1ccccc1NC(=O)NCCc1ccc(OC)c(OC)c1,i,·,-1,21,·,·
CCn1nc(C)c([N+](=O)[O-])c1C(=O)NNC(=O)c1ccc(Cl)cc1,·,·,0.21,·,·,·
CC1CCN(CC(O)COC2CC(C)CCC2C(C)C)CC1 (configuration not stated),i,i,-0.17,90*,·,·
Cc1cc(OCCCCNC(C)C)cc(C(C)C)c1,i,7,0.36,97*,87,96
COc1ccc(C(c2nnnn2C2CCCC2)N2CCC(C)CC2)cc1 (configuration not stated),i,·,-0.28,90*,86,89
COc1ccc(CCNC(=O)CS(=O)(=O)c2cn(CC(=O)N3CCOCC3)c3ccccc23)cc1OC,i,-39,0.69,-10,·,·
O=C(CC(c1ccccc1)c1cc(Br)ccc1O)NCc1ccco1 (configuration not stated),i,-43,-0.87,99*,42,41
CCOC(=O)c1sc(=S)n(CC)c1N,i,0,-0.48,-7,110,105
Cc1ccc(NC(=O)c2cc([N+](=O)[O-])ccc2N2CCCC2)cc1,i,·,-0.4,5,·,·
Cc1[nH]n2c(=O)c3c(nc2c1-c1cccc2ccccc12)CCC3,i,8,·,-2,29,27
CCn1c(COc2ccc(=O)n(-c3ccccc3)n2)nnc1SCc1cccc(OC)c1,i,45,-0.5,0,100,98
SMILES,Autophagy mod,INS promoter inh,Ins promoter up,Lmaj promast,HCT116 bCat-KO,HCT116 PTEN-null
Cc1ccc(Cn2c(SCCN3CCCCC3)nc3c2c(=O)n(C)c(=O)n3C)cc1,i,43,0.5,99*,81,76
Cc1cc(-c2cccs2)c2c(N)c(C(=O)c3ccc4c(c3)OCO4)sc2n1,+,·,4.7*,2,90,81
O=C(NCc1ccccc1Cl)c1ccc(S(=O)(=O)Nc2cccc(C(F)(F)F)c2)cc1,i,-17,-0.48,61*,86,90
Cn1c(=O)c(=O)n(C)c2cc(S(=O)(=O)NCc3ccc(Cl)cc3)ccc21,i,·,-0.04,100*,·,·
COc1ccc(OCCC(=O)OCC(=O)Nc2ccc(S(=O)(=O)N3CCOCC3)cc2)cc1,i,-9,0.72,-6,·,·
CCOc1cc(CNC2CCCC2)cc(Cl)c1OCc1ccccc1,i,-17,-0.98,97*,1.6*,1.8*
CSCCNC(=O)Nc1c(-c2c(Cl)cccc2Cl)noc1C,·,·,-0.89,·,·,·
COCCCNCCCOc1ccc(Cl)cc1Br,i,-30,-0.07,88*,77,77
CCn1c(CNC(=O)c2ccccc2)nc2ccccc21,i,70,·,-1,·,·
CN1CCN(c2ccc(NC(=O)COc3ccccc3Cl)cc2)CC1,i,-9,0.08,100*,75,79
COc1ccc(CCNc2nc(=S)[nH]c3cc(OC)c(OC)cc23)cc1OC,i,-60,-1.6,10,·,·
